Results filed as inconclusive are left out. The source made the active and inactive calls. Unless noted, the call rests on the fitted dose curve.
Tests used:
[1] = Nuclear factor erythroid 2-related factor 2/antioxidant responsive element (Nrf2/ARE) small molecule agonists: qHTS cell viability counter screen in human keratinocytes (AID 1919968; active means well fitted curve in the direction sought with a large enough effect in the repeat runs; an effect the other way counts as inactive or inconclusive; further: nearly all actives have a fitted effect of over 55% in size; further: potency means the concentration at half of the fitted maximal effect)
Outline: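 Parallel cytotoxicity read: KeratinoSens HaCaT cells, compound treatment 23 h, viability by CellTiter-Fluor fluorescence 1 h post-reagent.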

[2] = Nuclear factor erythroid 2-related factor 2/antioxidant responsive element (Nrf2/ARE) small molecule agonists: luciferase reporter gene qHTS assay in human keratinocytes (AID 1919969); further: nearly all actives have a fitted effect of over 35% in size; further: potency means the concentration at half of the fitted maximal effect
[3] = target: Gonadotropin-releasing hormone receptor (Homo sapiens) (UniProt P30968); test: Human gonadotropin-releasing hormone receptor (GnRHR) small molecule agonists, calcium flux assay in GnRHR-HEK293 cells (AID 1920063); further: nearly all actives have a fitted effect of over 35% in size
Gonadotropin-releasing hormone receptor (Homo sapiens), sequence (P30968 whole entry, looked up): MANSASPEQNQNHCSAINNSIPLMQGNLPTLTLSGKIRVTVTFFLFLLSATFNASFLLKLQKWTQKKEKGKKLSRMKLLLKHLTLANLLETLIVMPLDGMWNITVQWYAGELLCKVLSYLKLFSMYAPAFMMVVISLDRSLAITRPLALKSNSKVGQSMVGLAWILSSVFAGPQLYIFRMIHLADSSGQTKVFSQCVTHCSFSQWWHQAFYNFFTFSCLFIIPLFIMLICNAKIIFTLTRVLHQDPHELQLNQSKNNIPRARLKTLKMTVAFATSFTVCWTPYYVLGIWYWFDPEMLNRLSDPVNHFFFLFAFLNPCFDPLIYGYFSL
Outline: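 Calcium flux, agonist mode, human GnRHR stably integrated in HEK293; dye 1 h at 37 C before compound; Ex/Em=480/540 kinetic read, 3 min; 15 concentrations, triplicate.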

[4] = target: KiSS-1 receptor (Homo sapiens) (UniProt Q969F8); test: Human kisspeptin (KISS1R) small molecule agonists, calcium flux assay in KISS1R-HEK293 cells (AID 1920064; active means well fitted curve in the direction sought with a large enough effect in the repeat runs; an effect the other way counts as inactive or inconclusive)
KiSS-1 receptor (Homo sapiens), sequence (Q969F8 whole entry, looked up): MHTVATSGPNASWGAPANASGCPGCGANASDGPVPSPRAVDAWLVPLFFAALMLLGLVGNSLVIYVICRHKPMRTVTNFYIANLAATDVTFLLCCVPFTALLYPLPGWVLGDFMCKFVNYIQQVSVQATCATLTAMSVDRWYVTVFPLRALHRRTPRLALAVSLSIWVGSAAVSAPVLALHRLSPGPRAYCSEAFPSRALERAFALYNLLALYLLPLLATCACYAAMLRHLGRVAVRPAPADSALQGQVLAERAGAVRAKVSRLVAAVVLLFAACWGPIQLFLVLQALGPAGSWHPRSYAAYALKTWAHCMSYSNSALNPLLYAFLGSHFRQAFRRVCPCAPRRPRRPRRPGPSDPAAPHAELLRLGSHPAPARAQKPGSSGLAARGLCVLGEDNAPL
Outline: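 Triplicate 15-concentration series were applied to dye-loaded human KISS1R HEK293 cells, and agonist-evoked calcium fluorescence was captured for 3 min.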

[5] = G protein-coupled receptor (GPCR) small molecule agonists, calcium flux assay: HEK293 wild type cell line counter screen (AID 1920065)
Outline: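 Non-specific calcium responders were flagged by adding DMSO-dissolved compounds to dye-loaded cells and reading 480/540 nm fluorescence each second for 3 min; ATP served as positive control.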

[6] = p53 small molecule agonists, cell-based qHTS assay with human liver microsomes (AID 1963577);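 further: p53 response element beta-lactamase reporter cells with liver microsomes plus NADPH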
Outline: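 Reporter activation was measured by LiveBLAzer fluorescence intensity in p53RE-bla cells, which had been exposed to compounds for 16 h at 37 C alongside 0.5 mg/mL human liver microsomes and 0.5 mg/mL NADPH (final concentrations).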

[7] = p53 small molecule agonists, cell-based qHTS assay with rat liver microsomes (AID 1963578)
Outline: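 Compound in DMSO added to p53RE-bla cells 5 h post-plating; rat microsomes/NADPH 0.5 mg/mL final; 16 h, 37 C; LiveBLAzer 2 h RT.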

[8] = p53 small molecule agonists, cell-based qHTS assay with human liver microsomes: qHTS cell viability counter screen (AID 1963579); further: nearly all actives have a fitted effect of over 45% in size
Outline: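 HLM-supplemented (0.5 mg/mL final) and NADPH-supplemented (0.5 mg/mL final) p53RE-bla cultures, 4,000 cells per well, were dosed with compounds in DMSO for 16 h at 37 C; luminescent ATP detection (CellTiter-Glo, 30 min, room temperature) quantified surviving cells.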

[9] = p53 small molecule agonists, cell-based qHTS assay with rat liver microsomes: qHTS cell viability counter screen (AID 1963580); further: nearly all actives have a fitted effect of over 45% in size
Outline: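 Cytotoxicity counter screen: intracellular ATP read by CellTiter-Glo luminescence in the p53 reporter wells. HCT-116 p53RE-bla cells were treated for 16 h at 37 C alongside rat liver microsomes and NADPH, each 0.5 mg/mL final.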

[10] = p53 small molecule agonists, cell-based qHTS assay: qHTS cell viability counter screen (AID 1963581); further: nearly all actives have a fitted effect of over 45% in size
Outline: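 Multiplexed with the reporter read, a CellTiter-Glo step (30 min, room temperature) gauges ATP-based viability of HCT-116 p53RE-bla cells after 16 h compound incubation at 37 C.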

[11] = p53 small molecule agonists, cell-based qHTS assay (AID 1963582; active means well fitted activation curve with a large enough effect in the signal ratio in the repeat runs, not every such curve was filed as active; the % refers to the signal ratio)
Outline: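 Beta-lactamase reporter cells (p53RE-bla) treated with compounds for 16 h at 37 C; FRET substrate, 2 h, room temperature; fluorescence intensity.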

[12] = target: 5-hydroxytryptamine receptor 2A (Homo sapiens) (UniProt P28223); test: 5-hydroxytryptamine receptor 2A (HTR2A) small molecule antagonists, cell-based qHTS assay (AID 1963586); further: nearly all actives have a fitted effect of over 45% in size; further: potency means the concentration at half of the fitted maximal effect
5-hydroxytryptamine receptor 2A (Homo sapiens), sequence (P28223 whole entry, looked up): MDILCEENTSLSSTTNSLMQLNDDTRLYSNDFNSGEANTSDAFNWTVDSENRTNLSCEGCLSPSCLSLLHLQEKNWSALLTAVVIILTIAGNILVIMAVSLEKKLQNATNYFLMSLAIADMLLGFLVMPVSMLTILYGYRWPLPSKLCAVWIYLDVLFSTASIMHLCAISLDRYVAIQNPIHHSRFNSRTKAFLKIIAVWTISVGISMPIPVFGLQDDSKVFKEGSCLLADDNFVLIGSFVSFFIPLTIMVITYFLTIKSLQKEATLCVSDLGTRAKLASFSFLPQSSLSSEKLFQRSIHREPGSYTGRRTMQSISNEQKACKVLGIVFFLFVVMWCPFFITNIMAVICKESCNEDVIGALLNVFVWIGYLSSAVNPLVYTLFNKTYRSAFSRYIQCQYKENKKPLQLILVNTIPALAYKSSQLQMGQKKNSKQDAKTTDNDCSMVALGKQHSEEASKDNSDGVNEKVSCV
Outline: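 CHO cells stably expressing human HTR2A were plated for 18 h at 37 C, then loaded with calcium dye for 1 h. Compounds were preincubated 5 min at room temperature before DOI (4 nM solution) was added. Kinetic fluorescence was read for 3 min.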

[13] = target: 5-hydroxytryptamine receptor 2A (Homo sapiens) (UniProt P28223); test: 5-hydroxytryptamine receptor 2A (HTR2A) small molecule agonists, cell-based qHTS assay (AID 1963587); further: nearly all actives have a fitted effect of over 30% in size
Outline: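 Kinetic calcium-flux fluorescence (2 min, 1 sec intervals) after compound addition in agonist mode. HTR2A-CHO cells were cultured 18 h, then dye-loaded 1 h at 37 C.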

[14] = target: Muscarinic acetylcholine receptor M1 (Homo sapiens) (UniProt P11229); test: Cholinergic receptor muscarinic 1 (CHRM1) small molecule agonists, cell-based qHTS assay (AID 1963589); further: nearly all actives have a fitted effect of over 35% in size
Muscarinic acetylcholine receptor M1 (Homo sapiens), sequence (P11229 whole entry, looked up): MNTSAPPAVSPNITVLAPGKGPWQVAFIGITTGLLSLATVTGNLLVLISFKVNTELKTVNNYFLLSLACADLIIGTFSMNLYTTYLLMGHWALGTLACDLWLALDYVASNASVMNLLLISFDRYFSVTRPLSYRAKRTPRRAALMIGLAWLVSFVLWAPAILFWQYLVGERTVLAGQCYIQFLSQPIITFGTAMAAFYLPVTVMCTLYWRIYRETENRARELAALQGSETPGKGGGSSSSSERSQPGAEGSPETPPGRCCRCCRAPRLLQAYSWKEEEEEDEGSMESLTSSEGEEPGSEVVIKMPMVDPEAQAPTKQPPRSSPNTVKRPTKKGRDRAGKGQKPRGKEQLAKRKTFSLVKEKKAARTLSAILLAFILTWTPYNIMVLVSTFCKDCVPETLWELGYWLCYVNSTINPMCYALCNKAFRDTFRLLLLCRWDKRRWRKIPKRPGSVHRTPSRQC
Outline: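 qHTS, 15-point titration, 3 independent runs: compounds pin-transferred onto dye-loaded CHRM1-CHO cells (human M1), calcium fluorescence followed every second to detect agonism.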

[15] = cAMP Responsive Elements (CRE) small molecule agonists, cell-based qHTS assay (AID 1963590)
Outline: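 Quantitative HTS for CRE agonists: HEK 293T CRE-bla cells, overnight plating, 3 h compound incubation at 37 C/5% CO2, then 2 h room-temperature LiveBLAzer B/G FRET substrate loading.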

[16] = cAMP Responsive Elements (CRE) small molecule antagonists, cell-based qHTS assay (AID 1963591; active means well fitted inhibition curve with a large enough effect in the signal ratio in the repeat runs, not every such curve was filed as active; the % refers to the signal ratio)
Outline: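 Fluorescence intensity from cleaved LiveBLAzer B/G substrate (2 h, room temperature) quantified CRE-bla activity in HEK 293T cells exposed 3 h to compound with 0.25 uM final NKH477.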

[17] = target: Beta-2 adrenergic receptor (Homo sapiens) (UniProt P07550); test: Adrenergic beta2 receptor (ADRB2) small molecule antagonists, cell-based qHTS assay (AID 1963592); further: series mostly up to about 92 µM; nearly all actives have a fitted effect of over 50% in size
Beta-2 adrenergic receptor (Homo sapiens), sequence (P07550 whole entry, looked up): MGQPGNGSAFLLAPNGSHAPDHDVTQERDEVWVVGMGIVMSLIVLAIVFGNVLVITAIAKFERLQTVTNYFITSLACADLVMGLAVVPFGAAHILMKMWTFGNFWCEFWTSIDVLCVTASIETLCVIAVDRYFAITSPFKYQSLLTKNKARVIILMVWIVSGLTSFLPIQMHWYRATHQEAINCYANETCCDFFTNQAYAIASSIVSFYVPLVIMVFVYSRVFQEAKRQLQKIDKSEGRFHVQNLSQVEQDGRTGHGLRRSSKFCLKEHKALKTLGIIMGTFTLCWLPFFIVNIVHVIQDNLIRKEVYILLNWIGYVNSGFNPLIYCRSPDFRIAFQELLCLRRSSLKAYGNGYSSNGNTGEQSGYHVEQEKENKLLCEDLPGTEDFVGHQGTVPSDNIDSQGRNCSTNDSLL
Outline: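 Assay format: CHO-ADRB2 cells, 18-20hr seeding at 37C/5% CO2, then compound plus 1nM isoproterenol agonist mix for 0.5hr RT. Homogeneous time-resolved fluorescence cAMP detection after 1hr, expressed as 665/615 nm ratio.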

[18] = target: D(2) dopamine receptor (Homo sapiens) (UniProt P14416); test: Dopamine D2 receptor (DRD2) small molecule agonists, cell-based qHTS assay (AID 1963594); further: nearly all actives have a fitted effect of over 35% in size
D(2) dopamine receptor (Homo sapiens), sequence (P14416 whole entry, looked up): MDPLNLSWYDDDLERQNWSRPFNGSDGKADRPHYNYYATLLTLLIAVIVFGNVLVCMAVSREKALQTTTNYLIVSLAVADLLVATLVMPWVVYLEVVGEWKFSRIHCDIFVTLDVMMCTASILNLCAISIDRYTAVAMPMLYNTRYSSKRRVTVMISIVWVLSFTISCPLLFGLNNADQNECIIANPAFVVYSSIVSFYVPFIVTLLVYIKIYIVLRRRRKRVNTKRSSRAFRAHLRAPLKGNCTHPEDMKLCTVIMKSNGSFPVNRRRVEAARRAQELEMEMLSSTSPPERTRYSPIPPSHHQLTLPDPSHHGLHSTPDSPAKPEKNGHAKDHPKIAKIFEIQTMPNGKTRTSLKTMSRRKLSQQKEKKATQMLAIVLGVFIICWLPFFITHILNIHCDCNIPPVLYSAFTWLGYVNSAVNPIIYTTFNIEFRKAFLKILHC
Outline: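 cAMP accumulation in DRD2-HEK293 cells measured by HTRF after 1 h detection; compounds added 10 min before NKH477 (200nM […]) forskolin-analogue stimulation, 30 min at room temperature, with Ro20-1724 present at 0.1 mM final.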

[19] = target: D(2) dopamine receptor (Homo sapiens) (UniProt P14416); test: Dopamine D2 receptor (DRD2) small molecule antagonists, cell-based qHTS assay (AID 1963595; active means well fitted inhibition curve with a large enough effect in the signal ratio in the repeat runs, with a control signal flat; the % refers to the signal ratio)
Outline: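 Antagonism was scored as restored cAMP in HEK293-DRD2 cells. These cells were stimulated with 200 nM NKH477 and 12 nM quinpirole for 30 min at room temperature, in the presence of 0.1 mM Ro20-1724.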

[20] = target: Muscarinic acetylcholine receptor M1 (Homo sapiens) (UniProt P11229); test: Cholinergic receptor muscarinic 1 (CHRM1) small molecule antagonists, cell-based qHTS assay (AID 1963588); further: nearly all actives have a fitted effect of over 40% in size
Outline: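 Compounds were tested at 15 concentrations in three independent runs. Dye-loaded CHRM1-CHO cells were exposed 5 min at room temperature before stimulation by acetylcholine added at 50nM. Intracellular calcium was read kinetically on FDSS for 3 min.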
On the % scale 0 is the no-effect control and ±100 the full control effect.

CN1[C@@H]2CC[C@H]1CC(OC(=O)c1cc(Cl)cc(Cl)c1)C2 (stereo partly drawn)
inactive: Potency [1] | Potency [2] | Potency [3] | Potency [4] | Potency [5] | Potency [6] | Potency [7] | Potency [8] | Potency [9] | Potency [10] | Potency [11] | Potency [12] | Potency [13] | Potency [14] | Potency [15] | Potency [16] | Potency [17] | Potency [18] | Potency [19]

COc1cc(Cl)c(OC)cc1Cl
inactive: Potency [1] | Potency [2] | Potency [3] | Potency [4] | Potency [5] | Potency [6] | Potency [7] | Potency [8] | Potency [9] | Potency [10] | Potency [11] | Potency [12] | Potency [13] | Potency [20] | Potency [14] | Potency [17] | Potency [19]

Cc1c([N+](=O)[O-])cc2c(c1[N+](=O)[O-])C(C)(C)CC2(C)C
active: Potency [2] 48.6 µM
inactive: Potency [1] | Potency [3] | Potency [4] | Potency [5] | Potency [6] | Potency [7] | Potency [8] | Potency [9] | Potency [10] | Potency [11] | Potency [12] | Potency [13] | Potency [20] | Potency [14] | Potency [15] | Potency [17] | Potency [18] | Potency [19]

O=C(Cl)C(Cl)(Cl)Cl
inactive: Potency [1] | Potency [2] | Potency [3] | Potency [4] | Potency [5] | Potency [6] | Potency [7] | Potency [8] | Potency [9] | Potency [10] | Potency [11] | Potency [12] | Potency [13] | Potency [20] | Potency [14] | Potency [15] | Potency [16] | Potency [18] | Potency [19]

CCC(C)Br (stereo not drawn)
inactive: Potency [1] | Potency [2] | Potency [3] | Potency [4] | Potency [5] | Potency [6] | Potency [7] | Potency [8] | Potency [9] | Potency [10] | Potency [11] | Potency [12] | Potency [14] | Potency [15] | Potency [16] | Potency [17] | Potency [18] | Potency [19]

NC1CCC(CC2CCC(N)CC2)CC1 (stereo not drawn)
inactive: Potency [2] | Potency [3] | Potency [4] | Potency [5] | Potency [6] | Potency [7] | Potency [8] | Potency [9] | Potency [10] | Potency [11] | Potency [12] | Potency [20] | Potency [14] | Potency [15] | Potency [17] | Potency [18] | Potency [19]
active: Potency [1] 23.9 µM

O=C(O)C(F)(F)C(F)(F)C(F)(F)C(F)(F)C(F)(F)C(F)(F)C(F)(F)C(F)(F)C(F)(F)F
inactive: Potency [1] | Potency [2] | Potency [3] | Potency [4] | Potency [5] | Potency [6] | Potency [7] | Potency [8] | Potency [9] | Potency [10] | Potency [11] | Potency [12] | Potency [13] | Potency [20] | Potency [14] | Potency [15] | Potency [16] | Potency [17] | Potency [19]

O=S1(=O)OCCO1
inactive: Potency [1] | Potency [2] | Potency [3] | Potency [4] | Potency [5] | Potency [6] | Potency [7] | Potency [8] | Potency [9] | Potency [10] | Potency [11] | Potency [13] | Potency [20] | Potency [14] | Potency [15] | Potency [17] | Potency [19]

CC(=O)OC1(c2ccccc2)CCN(CCc2ccccc2)CC1
inactive: Potency [1] | Potency [2] | Potency [3] | Potency [4] | Potency [5] | Potency [6] | Potency [7] | Potency [8] | Potency [9] | Potency [10] | Potency [11] | Potency [13] | Potency [20] | Potency [16] | Potency [17] | Potency [18] | Potency [19]
active: Potency [12] 9.65 µM

CCCCCCC(=O)CCCCCC/C=C/C[C@@H](O)[C@H](O)[C@@](N)(CO)C(=O)O
inactive: activity change, negative = cytotoxicity [1] -1.3% [at 19 µM] | activity, positive = activation [2] -3.71% [at 19 µM] | activity change [3] 0.629% [at 11.8 µM, stronger effect = higher value] | activation [4] 0.0857% [at 15.8 µM] | activation [5] 0.714% [at 11.8 µM] | activation [6] 4.34% [at 13.5 µM] | activation [7] 0.608% [at 13.6 µM] | activity change, negative = cytotoxicity [8] 0.682% [at 13.5 µM] | activity change, negative = cytotoxicity [9] -0.611% [at 13.5 µM] | activity change, negative = cytotoxicity [10] 17.4% [at 13.5 µM] | activation [11] 0.605% [at 13.5 µM] | activity, negative = inhibition [12] 87.4% [at 12.7 µM] | activation [13] 2.62% [at 15.9 µM] | activity, negative = inhibition [20] 3.07% [at 12.6 µM] | activation [14] -0.559% [at 15.8 µM] | activation [15] 3.57% [at 19 µM] | activity change, negative = inhibition [17] 9.53% [at 19 µM] | activity change, negative = inhibition [19] 0.928% [at 18.9 µM]

CC(Oc1cccc(Cl)c1)C(=O)O (stereo not drawn)
inactive: Potency [1] | Potency [2] | Potency [3] | Potency [4] | Potency [5] | Potency [6] | Potency [7] | Potency [8] | Potency [9] | Potency [10] | Potency [11] | Potency [12] | Potency [13] | Potency [20] | Potency [14] | Potency [16] | Potency [17] | Potency [18] | Potency [19]

COc1ccc(C=O)cc1O
inactive: Potency [1] | Potency [2] | Potency [3] | Potency [4] | Potency [5] | Potency [6] | Potency [7] | Potency [8] | Potency [9] | Potency [10] | Potency [11] | Potency [12] | Potency [13] | Potency [14] | Potency [15] | Potency [16] | Potency [17] | Potency [19]

CCN(CC)C(=O)Cl
inactive: Potency [1] | Potency [2] | Potency [3] | Potency [4] | Potency [5] | Potency [6] | Potency [7] | Potency [8] | Potency [9] | Potency [10] | Potency [11] | Potency [13] | Potency [20] | Potency [14] | Potency [15] | Potency [16] | Potency [17] | Potency [18] | Potency [19]
